Key:
Experiment in all cases: log2 ratio of Biotin-Ahx-Ub-VS probe labelling (fragment/DMSO); higher = less target engagement (more negative = stronger competition), active = hit call of the paper (q ≤ 0.05, log2 ratio ≤ -1)
Settings in all cases: compound concentration: 200 uM; treatment time: 3 h
USP34 = USP34 (UniProt Q70CQ2)
Outline: (§1)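 The table lists average log2 ratios of fragment over vehicle, from an unpaired t-test on global-median-normalised Spectronaut label-free quantities. Proteins with ≥2 unique peptides were used. Samples were HEK293T lysate (495 µg) treated in triplicate with fragment at 200 µM or vehicle for 3 h, then with Biotin-Ahx-Ub-VS (0.5 µM final) for 1 h, with labelled DUBs NeutrAvidin-enriched and run by diaPASEF LC-MS/MS.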

USP36 = target: T1, USP36 (UniProt Q9P275)
T1 sequence (whole entry): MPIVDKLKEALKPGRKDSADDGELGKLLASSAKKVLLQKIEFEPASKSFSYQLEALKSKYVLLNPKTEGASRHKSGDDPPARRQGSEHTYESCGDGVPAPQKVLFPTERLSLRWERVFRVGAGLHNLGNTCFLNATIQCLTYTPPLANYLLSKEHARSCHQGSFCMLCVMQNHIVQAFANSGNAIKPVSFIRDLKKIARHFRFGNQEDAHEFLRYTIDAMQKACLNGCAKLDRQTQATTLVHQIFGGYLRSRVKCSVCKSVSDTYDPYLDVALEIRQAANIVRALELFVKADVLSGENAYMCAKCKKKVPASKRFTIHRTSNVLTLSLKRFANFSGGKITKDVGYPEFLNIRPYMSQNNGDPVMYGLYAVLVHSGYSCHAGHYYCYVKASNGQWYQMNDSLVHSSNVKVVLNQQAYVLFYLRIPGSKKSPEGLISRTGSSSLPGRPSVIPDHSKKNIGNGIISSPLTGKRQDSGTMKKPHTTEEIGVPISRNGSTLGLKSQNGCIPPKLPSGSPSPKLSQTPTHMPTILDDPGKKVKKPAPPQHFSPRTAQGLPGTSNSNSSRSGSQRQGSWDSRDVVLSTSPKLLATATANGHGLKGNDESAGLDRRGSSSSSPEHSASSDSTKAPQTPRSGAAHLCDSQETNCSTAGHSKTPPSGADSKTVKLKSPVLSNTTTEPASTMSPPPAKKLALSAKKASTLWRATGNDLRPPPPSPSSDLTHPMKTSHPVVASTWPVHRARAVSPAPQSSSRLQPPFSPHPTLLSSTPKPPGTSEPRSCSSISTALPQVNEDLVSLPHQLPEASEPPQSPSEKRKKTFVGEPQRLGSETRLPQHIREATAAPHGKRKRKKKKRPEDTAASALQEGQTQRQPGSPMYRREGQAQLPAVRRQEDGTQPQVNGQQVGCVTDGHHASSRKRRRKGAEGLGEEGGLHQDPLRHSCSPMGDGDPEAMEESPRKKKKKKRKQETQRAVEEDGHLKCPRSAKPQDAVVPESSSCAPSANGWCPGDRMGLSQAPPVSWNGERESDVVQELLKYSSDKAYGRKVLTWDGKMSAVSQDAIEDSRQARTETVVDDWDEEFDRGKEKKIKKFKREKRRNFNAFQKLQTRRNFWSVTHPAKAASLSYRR
Outline: as §1

USP38 = target: T2, USP38 (UniProt Q8NB14)
T2 sequence (whole entry): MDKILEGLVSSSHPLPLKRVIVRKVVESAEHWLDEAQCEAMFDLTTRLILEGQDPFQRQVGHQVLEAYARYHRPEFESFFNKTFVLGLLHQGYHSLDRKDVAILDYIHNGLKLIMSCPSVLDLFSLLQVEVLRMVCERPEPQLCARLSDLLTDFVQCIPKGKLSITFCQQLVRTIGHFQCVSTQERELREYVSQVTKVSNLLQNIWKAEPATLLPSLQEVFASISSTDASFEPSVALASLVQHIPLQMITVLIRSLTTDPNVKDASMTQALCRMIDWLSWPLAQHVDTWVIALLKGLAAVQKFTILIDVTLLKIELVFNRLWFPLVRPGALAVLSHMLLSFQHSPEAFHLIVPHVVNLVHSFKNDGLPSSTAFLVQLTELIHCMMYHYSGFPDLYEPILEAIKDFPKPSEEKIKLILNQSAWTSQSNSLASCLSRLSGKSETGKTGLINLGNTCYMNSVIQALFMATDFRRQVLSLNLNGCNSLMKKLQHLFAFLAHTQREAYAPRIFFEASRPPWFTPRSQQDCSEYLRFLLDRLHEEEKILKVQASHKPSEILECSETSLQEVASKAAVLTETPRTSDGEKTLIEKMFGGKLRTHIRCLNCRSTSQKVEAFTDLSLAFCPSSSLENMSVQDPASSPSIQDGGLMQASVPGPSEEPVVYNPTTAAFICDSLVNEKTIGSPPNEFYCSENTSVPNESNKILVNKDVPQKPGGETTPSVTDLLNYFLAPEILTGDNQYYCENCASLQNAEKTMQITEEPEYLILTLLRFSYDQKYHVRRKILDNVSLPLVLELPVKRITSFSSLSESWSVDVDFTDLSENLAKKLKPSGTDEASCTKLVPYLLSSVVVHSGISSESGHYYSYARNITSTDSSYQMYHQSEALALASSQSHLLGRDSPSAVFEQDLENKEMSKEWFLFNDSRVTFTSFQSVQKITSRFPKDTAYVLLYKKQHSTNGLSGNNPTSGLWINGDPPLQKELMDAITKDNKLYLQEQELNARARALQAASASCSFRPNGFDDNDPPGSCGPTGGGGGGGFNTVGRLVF
Outline: as §1

USP39 = target: T3, USP39 (UniProt Q53GS9)
T3 sequence (whole entry): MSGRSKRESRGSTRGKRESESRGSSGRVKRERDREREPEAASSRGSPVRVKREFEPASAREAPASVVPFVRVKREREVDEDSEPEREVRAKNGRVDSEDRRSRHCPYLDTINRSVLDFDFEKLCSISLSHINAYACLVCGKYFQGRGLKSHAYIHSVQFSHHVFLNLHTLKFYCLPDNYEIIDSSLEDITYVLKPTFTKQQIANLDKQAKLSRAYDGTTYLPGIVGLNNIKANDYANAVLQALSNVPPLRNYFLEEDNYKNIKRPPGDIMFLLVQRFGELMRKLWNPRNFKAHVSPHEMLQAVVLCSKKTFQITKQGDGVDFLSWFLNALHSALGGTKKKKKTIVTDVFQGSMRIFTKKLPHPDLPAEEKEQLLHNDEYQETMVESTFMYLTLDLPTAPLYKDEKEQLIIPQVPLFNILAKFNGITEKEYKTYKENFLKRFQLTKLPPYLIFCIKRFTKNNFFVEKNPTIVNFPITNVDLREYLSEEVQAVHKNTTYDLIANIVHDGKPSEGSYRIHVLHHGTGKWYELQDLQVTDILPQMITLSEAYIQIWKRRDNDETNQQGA
Outline: as §1

USP4 = target: T4, USP4 (UniProt Q13107)
T4 sequence (whole entry): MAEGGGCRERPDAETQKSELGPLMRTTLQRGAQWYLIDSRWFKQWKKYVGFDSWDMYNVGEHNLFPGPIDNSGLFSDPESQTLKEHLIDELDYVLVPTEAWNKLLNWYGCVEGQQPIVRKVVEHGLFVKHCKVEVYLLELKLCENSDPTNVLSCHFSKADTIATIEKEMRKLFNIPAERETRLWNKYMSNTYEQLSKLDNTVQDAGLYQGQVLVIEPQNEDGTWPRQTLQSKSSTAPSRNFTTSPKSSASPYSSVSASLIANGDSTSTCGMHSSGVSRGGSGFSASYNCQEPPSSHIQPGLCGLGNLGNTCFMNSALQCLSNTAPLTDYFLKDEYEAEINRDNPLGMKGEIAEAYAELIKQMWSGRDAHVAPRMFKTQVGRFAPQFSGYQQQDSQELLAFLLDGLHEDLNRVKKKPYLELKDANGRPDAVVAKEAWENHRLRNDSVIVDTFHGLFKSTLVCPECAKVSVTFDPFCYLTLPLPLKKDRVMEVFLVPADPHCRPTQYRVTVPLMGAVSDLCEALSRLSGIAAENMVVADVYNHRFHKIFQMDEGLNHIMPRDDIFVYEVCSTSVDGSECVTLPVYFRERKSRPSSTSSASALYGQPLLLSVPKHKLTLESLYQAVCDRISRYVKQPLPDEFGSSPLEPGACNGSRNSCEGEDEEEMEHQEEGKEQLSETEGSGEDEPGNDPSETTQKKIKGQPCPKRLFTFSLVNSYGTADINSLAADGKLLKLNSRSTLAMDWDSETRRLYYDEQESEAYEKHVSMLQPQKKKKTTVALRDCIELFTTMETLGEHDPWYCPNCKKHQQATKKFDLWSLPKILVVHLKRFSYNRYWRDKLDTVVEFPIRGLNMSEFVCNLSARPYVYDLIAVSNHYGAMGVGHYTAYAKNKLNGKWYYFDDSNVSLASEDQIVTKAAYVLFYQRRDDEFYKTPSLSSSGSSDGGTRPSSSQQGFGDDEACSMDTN
Outline: as §1

Measured: log2 ratio of Biotin-Ahx-Ub-VS probe labelling

Sequence of USP34 (Q70CQ2 whole entry, the tested form may be a part): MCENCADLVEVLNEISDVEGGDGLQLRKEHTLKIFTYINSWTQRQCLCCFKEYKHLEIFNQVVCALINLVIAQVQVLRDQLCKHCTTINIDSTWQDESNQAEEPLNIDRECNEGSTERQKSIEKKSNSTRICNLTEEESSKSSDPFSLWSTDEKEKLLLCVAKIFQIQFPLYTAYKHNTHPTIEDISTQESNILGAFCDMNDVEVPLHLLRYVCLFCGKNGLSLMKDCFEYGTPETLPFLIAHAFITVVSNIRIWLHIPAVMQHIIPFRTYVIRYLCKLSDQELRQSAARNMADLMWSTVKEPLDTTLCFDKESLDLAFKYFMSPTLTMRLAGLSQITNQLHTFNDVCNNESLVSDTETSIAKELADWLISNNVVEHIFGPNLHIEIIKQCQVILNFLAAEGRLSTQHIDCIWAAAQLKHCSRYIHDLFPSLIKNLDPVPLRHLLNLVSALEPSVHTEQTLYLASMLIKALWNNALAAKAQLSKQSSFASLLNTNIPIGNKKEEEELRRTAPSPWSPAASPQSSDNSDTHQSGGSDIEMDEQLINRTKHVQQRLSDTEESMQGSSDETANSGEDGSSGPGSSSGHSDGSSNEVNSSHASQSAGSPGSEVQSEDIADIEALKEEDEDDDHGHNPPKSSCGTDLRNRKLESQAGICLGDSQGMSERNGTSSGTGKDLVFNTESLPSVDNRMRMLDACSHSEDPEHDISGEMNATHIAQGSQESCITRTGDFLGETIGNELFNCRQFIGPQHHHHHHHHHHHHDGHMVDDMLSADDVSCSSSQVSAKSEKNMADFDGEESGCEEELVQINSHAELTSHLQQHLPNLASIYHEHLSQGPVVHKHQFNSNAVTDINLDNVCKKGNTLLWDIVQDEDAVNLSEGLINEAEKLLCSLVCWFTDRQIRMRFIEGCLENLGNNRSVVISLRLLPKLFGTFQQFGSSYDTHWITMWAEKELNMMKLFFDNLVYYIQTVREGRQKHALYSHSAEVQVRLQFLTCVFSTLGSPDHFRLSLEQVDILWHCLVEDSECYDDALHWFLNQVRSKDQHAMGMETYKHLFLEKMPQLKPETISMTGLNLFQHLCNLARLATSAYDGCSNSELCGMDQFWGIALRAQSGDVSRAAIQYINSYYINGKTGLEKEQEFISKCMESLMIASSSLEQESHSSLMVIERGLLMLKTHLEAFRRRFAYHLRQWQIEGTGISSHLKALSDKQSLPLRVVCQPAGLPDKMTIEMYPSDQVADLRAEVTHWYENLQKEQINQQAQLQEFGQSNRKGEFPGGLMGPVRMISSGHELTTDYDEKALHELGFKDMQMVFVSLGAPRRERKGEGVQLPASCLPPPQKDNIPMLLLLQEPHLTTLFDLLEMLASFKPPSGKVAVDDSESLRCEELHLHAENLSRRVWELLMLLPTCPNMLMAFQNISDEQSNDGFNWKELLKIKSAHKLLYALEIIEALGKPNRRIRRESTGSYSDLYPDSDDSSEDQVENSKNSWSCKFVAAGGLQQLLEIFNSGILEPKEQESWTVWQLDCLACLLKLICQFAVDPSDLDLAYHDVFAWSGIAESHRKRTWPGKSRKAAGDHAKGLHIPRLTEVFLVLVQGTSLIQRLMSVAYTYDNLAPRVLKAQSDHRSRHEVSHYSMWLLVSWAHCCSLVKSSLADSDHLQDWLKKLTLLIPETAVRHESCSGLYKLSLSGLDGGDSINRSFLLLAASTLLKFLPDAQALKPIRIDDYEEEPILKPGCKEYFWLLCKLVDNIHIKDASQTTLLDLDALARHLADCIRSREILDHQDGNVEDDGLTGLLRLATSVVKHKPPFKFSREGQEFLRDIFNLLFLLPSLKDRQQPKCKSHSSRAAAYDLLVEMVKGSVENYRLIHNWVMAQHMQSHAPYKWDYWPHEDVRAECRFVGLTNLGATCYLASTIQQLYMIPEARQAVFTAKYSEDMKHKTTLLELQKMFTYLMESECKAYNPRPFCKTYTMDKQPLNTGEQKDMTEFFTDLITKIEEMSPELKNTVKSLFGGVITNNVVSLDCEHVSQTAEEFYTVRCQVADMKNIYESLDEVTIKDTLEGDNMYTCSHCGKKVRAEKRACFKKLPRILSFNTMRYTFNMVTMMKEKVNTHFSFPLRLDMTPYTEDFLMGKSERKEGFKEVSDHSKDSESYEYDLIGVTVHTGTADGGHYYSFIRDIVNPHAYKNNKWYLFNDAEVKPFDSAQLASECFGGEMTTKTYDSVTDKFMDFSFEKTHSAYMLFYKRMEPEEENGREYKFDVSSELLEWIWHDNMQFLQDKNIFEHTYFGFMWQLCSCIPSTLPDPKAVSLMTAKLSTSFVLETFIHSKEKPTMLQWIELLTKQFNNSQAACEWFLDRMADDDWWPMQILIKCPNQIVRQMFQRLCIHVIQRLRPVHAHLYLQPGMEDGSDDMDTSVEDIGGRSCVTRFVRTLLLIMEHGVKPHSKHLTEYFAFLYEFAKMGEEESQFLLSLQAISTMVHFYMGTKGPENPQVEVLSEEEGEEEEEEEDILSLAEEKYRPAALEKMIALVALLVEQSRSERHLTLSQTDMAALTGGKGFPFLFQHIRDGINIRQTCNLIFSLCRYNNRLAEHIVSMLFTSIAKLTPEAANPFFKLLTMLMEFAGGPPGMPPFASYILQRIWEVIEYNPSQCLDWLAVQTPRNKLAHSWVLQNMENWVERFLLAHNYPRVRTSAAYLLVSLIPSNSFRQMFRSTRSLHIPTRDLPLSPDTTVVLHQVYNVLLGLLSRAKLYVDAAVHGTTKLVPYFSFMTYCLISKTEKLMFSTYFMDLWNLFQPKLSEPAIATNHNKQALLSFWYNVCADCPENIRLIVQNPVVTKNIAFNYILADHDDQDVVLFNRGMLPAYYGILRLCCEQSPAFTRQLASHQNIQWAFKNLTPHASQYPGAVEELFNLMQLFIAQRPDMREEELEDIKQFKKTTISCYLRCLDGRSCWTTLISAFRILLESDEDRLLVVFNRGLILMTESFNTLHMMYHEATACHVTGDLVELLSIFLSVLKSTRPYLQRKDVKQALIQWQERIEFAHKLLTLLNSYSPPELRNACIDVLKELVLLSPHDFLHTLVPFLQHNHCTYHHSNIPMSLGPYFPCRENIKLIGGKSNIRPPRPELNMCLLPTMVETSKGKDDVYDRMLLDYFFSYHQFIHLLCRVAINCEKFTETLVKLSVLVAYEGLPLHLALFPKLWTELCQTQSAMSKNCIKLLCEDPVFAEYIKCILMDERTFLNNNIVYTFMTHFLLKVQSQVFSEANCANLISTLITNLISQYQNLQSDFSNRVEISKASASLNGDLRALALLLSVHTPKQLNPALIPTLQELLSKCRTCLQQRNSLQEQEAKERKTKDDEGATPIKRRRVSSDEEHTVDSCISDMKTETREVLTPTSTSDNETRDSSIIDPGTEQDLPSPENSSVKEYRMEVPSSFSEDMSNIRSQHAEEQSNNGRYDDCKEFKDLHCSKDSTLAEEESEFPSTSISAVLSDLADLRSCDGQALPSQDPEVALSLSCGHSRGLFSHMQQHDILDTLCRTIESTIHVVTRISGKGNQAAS

O=C(CCl)N1CCOC(CCc2ccccc2)C1 (stereo not given)
inactive: USP34 -0.338 | USP36 0.0399 | USP38 -0.227 | USP39 0.136 | USP4 -0.729

From the supplement of paper PMC11732987, “Enantioselective OTUD7B fragment discovery through chemoproteomics screening and high-throughput optimisation” (Communications Chemistry, 2025)
